The supplement of paper PMC10849652
Targets with a hit are over-represented here; the source holds about 8,800 in all. About 0.5% of all pairs of compound and target were hits. A number with no mark means an inactive call.

Assays:
Test in all cases: log2 fold change, soluble protein after heating vs DMSO (PISA); higher = thermal stabilisation; K562 lysate, 10 uM; active = over 0.2 and 3.5 SD of the protein, either way, in both replicates (recomputed)
[1] = compound: C1=CC=C(C=C1)[C@H](COC2=CC3=C(C=C2)NC(=O)N3)NC(=O)C4=CC=CN(C4=O)CC5=CC(=C(C=C5)F)F
Procedure, shortened: (§1)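 A 30 min treatment with 10 μM compound was applied to crude K562 extract at 1 mg/mL protein in PBS pH 7.4 with 1 mM MgCl2. Heating for 3 min spanned 48°C-58°C, after which aliquots were pooled, adjusted to 0.5% NP-40 at 4°C and spun at 21,000xg for 90 min. TMTpro 16plex LC-MS/MS of the supernatant, with channel sums equalised, gave values recorded as log-two fold change in thermal stability against solvent controls, from duplicates.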

[2] = compound: CC1=C(SC2=C1C(=N[C@H](C3=NN=C(N32)C)CC(=O)N)C4=CC=C(C=C4)Cl)C
Procedure, shortened: as §1

[3] = compound: CC1=C2C(=CC=C1)N=C(N(C2=O)C3=CC=CC=C3C)CN4C=NC5=C(N=CN=C54)N
Procedure, shortened: as §1

[4] = compound: Cc1sc2c(c1C)C(c1ccc(Cl)cc1)=N[C@@H](CC(=O)OC(C)(C)C)c1nnc(C)n1-2
Procedure, shortened: as §1

[5] = compound: c1ccc([C@@H]2C[C@H]2NC2CCNCC2)cc1
Procedure, shortened: as §1

Chain of UniProt Q9NQW7 (Q9NQW7 whole entry, looked up): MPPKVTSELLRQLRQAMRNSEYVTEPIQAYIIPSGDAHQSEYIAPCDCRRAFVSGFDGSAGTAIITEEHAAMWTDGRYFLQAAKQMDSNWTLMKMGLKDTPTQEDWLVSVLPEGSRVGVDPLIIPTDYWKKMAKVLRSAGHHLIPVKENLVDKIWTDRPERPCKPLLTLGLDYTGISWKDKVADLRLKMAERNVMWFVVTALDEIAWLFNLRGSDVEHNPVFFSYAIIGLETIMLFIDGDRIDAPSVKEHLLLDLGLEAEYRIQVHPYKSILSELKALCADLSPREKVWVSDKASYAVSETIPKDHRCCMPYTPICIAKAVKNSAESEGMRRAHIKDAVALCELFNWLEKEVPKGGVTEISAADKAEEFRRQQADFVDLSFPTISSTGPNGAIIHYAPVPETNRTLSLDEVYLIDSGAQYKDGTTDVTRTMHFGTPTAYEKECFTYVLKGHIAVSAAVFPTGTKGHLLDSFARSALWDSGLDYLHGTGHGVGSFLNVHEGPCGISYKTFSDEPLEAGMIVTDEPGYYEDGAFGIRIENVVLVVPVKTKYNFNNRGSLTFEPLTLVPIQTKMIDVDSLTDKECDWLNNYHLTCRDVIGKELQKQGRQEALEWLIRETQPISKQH
Chain of UniProt A4D1P6 (A4D1P6 whole entry, looked up): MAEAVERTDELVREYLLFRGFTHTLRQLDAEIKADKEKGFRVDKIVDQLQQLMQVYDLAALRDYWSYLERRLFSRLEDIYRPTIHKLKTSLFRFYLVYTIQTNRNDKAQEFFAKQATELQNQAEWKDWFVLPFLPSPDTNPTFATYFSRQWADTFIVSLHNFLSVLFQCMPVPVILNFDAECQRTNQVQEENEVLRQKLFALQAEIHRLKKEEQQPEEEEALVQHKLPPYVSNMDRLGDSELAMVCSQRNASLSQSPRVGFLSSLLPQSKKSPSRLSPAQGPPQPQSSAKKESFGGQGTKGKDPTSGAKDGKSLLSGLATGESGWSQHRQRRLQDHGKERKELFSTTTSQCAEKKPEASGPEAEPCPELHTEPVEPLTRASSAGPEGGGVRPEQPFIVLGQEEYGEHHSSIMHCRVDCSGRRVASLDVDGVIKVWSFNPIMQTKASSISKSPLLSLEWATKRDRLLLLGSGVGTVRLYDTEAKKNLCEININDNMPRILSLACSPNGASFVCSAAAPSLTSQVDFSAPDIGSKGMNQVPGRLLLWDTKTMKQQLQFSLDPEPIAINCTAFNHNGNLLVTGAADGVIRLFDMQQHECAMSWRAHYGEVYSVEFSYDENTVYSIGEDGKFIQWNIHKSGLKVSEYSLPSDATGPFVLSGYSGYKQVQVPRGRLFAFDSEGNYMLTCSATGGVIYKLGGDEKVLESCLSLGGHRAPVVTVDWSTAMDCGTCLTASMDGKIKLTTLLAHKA
Chain of UniProt P50552 (P50552 whole entry, looked up): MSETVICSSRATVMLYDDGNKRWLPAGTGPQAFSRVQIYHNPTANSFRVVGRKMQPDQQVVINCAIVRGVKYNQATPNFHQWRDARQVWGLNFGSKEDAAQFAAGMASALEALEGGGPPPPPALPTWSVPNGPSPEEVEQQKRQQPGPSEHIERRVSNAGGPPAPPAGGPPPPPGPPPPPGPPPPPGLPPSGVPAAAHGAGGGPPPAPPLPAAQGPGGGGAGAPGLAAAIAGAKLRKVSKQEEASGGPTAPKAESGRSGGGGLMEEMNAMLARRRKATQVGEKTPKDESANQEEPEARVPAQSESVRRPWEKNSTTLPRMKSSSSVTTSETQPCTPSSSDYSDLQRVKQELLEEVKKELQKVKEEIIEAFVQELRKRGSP
Chain of UniProt Q96QU8 (Q96QU8 whole entry, looked up): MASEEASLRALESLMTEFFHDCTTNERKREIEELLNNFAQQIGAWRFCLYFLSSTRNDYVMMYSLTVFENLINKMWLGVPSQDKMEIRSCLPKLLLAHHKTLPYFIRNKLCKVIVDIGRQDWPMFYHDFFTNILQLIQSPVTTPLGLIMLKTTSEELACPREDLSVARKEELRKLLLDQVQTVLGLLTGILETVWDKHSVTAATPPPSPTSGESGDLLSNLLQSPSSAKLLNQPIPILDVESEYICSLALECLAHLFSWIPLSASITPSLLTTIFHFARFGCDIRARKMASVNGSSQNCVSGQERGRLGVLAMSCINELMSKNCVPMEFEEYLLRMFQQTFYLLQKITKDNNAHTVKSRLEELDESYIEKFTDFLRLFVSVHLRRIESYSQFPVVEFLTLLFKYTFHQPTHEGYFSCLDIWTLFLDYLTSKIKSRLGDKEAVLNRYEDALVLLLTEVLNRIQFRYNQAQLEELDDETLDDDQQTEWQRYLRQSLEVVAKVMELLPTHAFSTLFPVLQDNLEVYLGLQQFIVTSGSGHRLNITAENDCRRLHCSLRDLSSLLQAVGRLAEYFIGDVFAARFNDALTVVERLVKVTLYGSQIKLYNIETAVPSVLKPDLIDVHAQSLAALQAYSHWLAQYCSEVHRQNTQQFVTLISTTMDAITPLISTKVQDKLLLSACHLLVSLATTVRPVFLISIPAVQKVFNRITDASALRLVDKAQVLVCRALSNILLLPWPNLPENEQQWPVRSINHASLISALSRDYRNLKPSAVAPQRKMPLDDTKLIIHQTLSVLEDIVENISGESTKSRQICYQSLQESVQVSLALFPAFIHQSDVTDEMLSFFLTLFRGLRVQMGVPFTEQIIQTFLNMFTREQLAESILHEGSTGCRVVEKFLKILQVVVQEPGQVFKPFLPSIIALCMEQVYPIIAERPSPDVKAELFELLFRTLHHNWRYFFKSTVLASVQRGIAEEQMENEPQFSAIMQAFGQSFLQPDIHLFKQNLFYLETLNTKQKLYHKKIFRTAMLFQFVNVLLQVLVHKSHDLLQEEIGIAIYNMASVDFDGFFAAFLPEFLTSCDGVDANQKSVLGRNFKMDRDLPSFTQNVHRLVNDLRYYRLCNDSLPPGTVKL
Chain of UniProt Q9UPT9 (Q9UPT9 whole entry, looked up): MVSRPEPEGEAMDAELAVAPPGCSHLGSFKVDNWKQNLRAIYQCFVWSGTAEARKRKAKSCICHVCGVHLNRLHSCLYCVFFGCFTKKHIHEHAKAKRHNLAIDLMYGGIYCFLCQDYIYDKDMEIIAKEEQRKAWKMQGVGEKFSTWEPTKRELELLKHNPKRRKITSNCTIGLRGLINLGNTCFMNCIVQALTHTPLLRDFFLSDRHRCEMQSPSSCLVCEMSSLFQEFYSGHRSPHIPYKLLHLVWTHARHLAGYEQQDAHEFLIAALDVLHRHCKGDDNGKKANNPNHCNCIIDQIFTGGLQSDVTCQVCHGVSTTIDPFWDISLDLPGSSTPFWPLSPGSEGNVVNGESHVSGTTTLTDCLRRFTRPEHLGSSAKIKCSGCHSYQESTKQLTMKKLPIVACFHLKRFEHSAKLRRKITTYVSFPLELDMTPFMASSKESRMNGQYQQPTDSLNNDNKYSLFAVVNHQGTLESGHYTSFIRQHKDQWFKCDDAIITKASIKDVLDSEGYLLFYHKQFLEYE
Chain of UniProt O00488 (O00488 whole entry, looked up): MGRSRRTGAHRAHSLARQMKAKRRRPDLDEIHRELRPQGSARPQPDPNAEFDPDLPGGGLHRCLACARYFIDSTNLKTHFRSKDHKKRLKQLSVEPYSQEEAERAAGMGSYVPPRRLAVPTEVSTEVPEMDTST
Chain of UniProt Q9Y5J1 (Q9Y5J1 whole entry, looked up): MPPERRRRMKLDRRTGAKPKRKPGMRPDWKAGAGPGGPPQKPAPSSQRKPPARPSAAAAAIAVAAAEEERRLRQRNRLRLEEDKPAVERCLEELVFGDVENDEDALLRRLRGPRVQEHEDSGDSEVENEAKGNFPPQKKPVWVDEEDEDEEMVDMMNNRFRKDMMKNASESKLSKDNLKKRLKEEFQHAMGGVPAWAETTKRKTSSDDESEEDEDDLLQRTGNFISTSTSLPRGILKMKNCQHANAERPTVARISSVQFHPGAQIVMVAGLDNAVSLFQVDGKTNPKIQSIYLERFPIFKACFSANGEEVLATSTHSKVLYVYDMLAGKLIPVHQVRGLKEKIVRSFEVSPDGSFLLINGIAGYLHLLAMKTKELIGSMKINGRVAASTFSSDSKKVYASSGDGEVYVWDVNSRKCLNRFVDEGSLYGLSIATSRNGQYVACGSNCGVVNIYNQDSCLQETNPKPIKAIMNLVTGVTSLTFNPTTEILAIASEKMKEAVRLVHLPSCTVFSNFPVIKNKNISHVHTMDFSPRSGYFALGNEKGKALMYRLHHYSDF
Chain of UniProt Q15906 (Q15906 whole entry, looked up): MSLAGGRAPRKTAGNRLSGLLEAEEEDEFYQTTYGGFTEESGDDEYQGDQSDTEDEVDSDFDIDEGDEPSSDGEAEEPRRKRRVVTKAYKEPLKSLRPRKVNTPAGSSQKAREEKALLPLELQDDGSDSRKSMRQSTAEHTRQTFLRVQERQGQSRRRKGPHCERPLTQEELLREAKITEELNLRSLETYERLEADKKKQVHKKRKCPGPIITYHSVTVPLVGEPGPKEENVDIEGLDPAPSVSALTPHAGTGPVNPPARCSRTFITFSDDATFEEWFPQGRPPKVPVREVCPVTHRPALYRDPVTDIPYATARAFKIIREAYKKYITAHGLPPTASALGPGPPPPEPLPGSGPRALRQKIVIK
Chain of UniProt Q9UN37 (Q9UN37 whole entry, looked up): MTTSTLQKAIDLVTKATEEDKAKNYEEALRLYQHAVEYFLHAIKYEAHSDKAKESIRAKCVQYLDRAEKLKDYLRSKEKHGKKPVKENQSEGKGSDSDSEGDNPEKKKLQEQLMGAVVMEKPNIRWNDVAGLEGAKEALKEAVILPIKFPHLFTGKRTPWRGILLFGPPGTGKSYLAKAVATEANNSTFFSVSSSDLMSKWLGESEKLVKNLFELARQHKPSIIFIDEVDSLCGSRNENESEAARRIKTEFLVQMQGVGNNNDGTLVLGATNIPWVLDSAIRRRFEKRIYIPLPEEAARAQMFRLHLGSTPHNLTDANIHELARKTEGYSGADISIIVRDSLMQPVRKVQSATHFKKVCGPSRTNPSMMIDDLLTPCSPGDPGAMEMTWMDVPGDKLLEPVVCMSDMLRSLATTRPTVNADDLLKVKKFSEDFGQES

| Target | log2 fold change [1] | log2 fold change [2] | log2 fold change [3] | log2 fold change [4] | log2 fold change [5] |
| --- | --- | --- | --- | --- | --- |
| WDR6 (UniProt Q9NNW5) | -0.001 | 0.02 | 0.008 | -0.021 | -0.013 |
| USP22 (UniProt Q9UPT9) | 0.039 | -0.025 | 0.012 | 0.045 | 0.055 |
| ZC3H13 (UniProt Q5T200) | -0.005 | -0.039 | 0.013 | -0.061 | 0.136 |
| YTHDC2 (UniProt Q9H6S0) | 0.004 | -0.018 | -0.078 | -0.002 | 0.058 |
| ZMYM2 (UniProt Q9UBW7) | 0.105 | 0.07 | 0.062 | 0.015 | 0.183 |
| USP48 (UniProt Q86UV5) | -0.104 | -0.028 | -0.029 | 0.098 | -0.187 |
| VARS (UniProt P26640) | -0.022 | 0.013 | 0.013 | 0 | 0.031 |
| XPNPEP1 isoform 3 (UniProt Q9NQW7) | -0.007 | -0.025 | 0.002 | 0.044 | -0.006 |
| ZFYVE19 (UniProt Q96K21) | 0.076 | 0.042 | 0.012 | -0.032 | -0.183 |
| VPS37B (UniProt Q9H9H4) | 0.028 | 0.039 | 0.01 | -0.01 | 0.064 |
| WIPI2 (UniProt Q9Y4P8) | 0.03 | -0.033 | -0.008 | -0.055 | -0.096 |
| WDR62 isoform 4 (UniProt O43379) | 0.026 | -0.004 | -0.011 | 0.003 | 0.038 |
| USE1 (UniProt Q9NZ43) | 0.006 | 0.008 | -0.119 | -0.109 | -0.002 |
| ZZEF1 (UniProt O43149) | -0.022 | -0.004 | 0.012 | -0.05 | -0.028 |
| VPS39 (UniProt Q96JC1) | -0.008 | -0.002 | -0.006 | -0.009 | 0.3 |
| XPO6 (UniProt Q96QU8) | -0.053 | 0.057 | 0.023 | 0.039 | -0.045 |
| ZMAT2 (UniProt Q96NC0) | 0.037 | -0.01 | 0.03 | 0.03 | 0.013 |
| ZNF644 (UniProt Q9H582) | 0 | 0.003 | -0.098 | -0.009 | 0.01 |
| WRN (UniProt Q14191) | 0.006 | -0.017 | 0.009 | 0.01 | 0.006 |

| Target | log2 fold change [1] | log2 fold change [2] | log2 fold change [3] | log2 fold change [4] | log2 fold change [5] |
| --- | --- | --- | --- | --- | --- |
| WDR7 (UniProt Q9Y4E6) | 0.055 | 0.011 | 0.019 | 0.029 | -0.027 |
| USP9X (UniProt Q93008) | -0.033 | 0.005 | 0.014 | 0.008 | -0.001 |
| YES1 (UniProt P07947) | -0.068 | -0.099 | 0.009 | -0.045 | 0 |
| WDR3 (UniProt Q9UNX4) | 0.039 | -0.026 | 0.006 | -0.014 | 0.056 |
| ZNF593 (UniProt O00488) | -0.038 | 0.051 | 0.008 | 0.127 | 0.035 |
| ZNF318 (UniProt Q5VUA4) | -0.017 | 0.133 | 0 | 0.018 | 0.038 |
| XPO5 (UniProt Q9HAV4) | -0.046 | -0.021 | 0.002 | -0.021 | 0.032 |
| VPS4A (UniProt Q9UN37) | -0.056 | 0.034 | -0.102 | 0.017 | 0.074 |
| VASP (UniProt P50552) | -0.005 | 0.006 | 0.008 | -0.052 | 0.017 |
| XPOT (UniProt O43592) | -0.017 | 0.008 | 0.037 | 0.003 | 0.021 |
| WDR91 (UniProt A4D1P6) | -0.009 | 0.027 | 0.009 | -0.02 | 0.026 |
| UTP18 (UniProt Q9Y5J1) | 0.117 | -0.005 | -0.088 | -0.013 | 0.059 |
| ZNF609 (UniProt O15014) | 0.009 | 0.008 | 0.078 | -0.047 | -0.082 |
| ZC2HC1A (UniProt Q96GY0) | 0.059 | -0.046 | -0.018 | 0.106 | -0.058 |
| VPS28 (UniProt Q9UK41) | -0.087 | -0.04 | -0.013 | 0.073 | 0 |
| VPS54 (UniProt Q9P1Q0) | -0.157 | 0.136 | 0.044 | 0.053 | -0.217 |
| WDR77 (UniProt Q9BQA1) | 0.02 | 0.012 | 0.012 | 0.006 | 0.006 |
| ZFPM1 (UniProt Q8IX07) | 0.073 | -0.033 | -0.012 | -0.036 | 0.078 |
| VPS18 (UniProt Q9P253) | -0.014 | 0.013 | 0.032 | 0.067 | 0.012 |

| Target | log2 fold change [1] | log2 fold change [2] | log2 fold change [3] | log2 fold change [4] | log2 fold change [5] |
| --- | --- | --- | --- | --- | --- |
| ZBTB33 (UniProt Q86T24) | 0.046 | -0.082 | 0.003 | 0 | -0.015 |
| WAC (UniProt Q9BTA9) | -0.03 | 0.056 | -0.013 | 0.041 | 0.037 |
| YRDC (UniProt Q86U90) | -0.009 | 0.02 | -0.046 | -0.029 | -0.053 |
| YME1L1 (UniProt Q96TA2) | 0.004 | -0.021 | 0.032 | -0.008 | 0.002 |
| WIPI2 isoform 6 (UniProt Q9Y4P8) | 0.092 | 0.088 |  |  | -0.073 |
| ZC3H11A (UniProt O75152) | -0.015 | 0 | 0.081 | 0.023 | 0.063 |
| VRK2 (UniProt Q86Y07) | 0.004 | 0 | -0.242 | -0.023 | -0.018 |
| ZNF346 (UniProt Q9UL40) | 0.031 | -0.017 |  | -0.205 (active) | -0.086 |
| UTRN isoform 2 (UniProt P46939) | 0.026 | 0.037 |  |  | 0.062 |
| ZNF146 (UniProt Q15072) |  |  |  | -0.059 |  |
| ZYG11A (UniProt Q6WRX3) | -0.075 | -0.13 |  |  | -0.012 |
| VAC14 (UniProt Q08AM6) | -0.008 | -0.008 | 0.042 | -0.012 | 0.001 |
| VHL (UniProt P40337) | 0.165 | 0.004 | -0.029 | -0.178 | 0.08 |
| USP10 isoform 2 (UniProt Q14694) | -0.038 | 0.029 | 0 | -0.013 | 0.023 |
| UXT isoform 2 (UniProt Q9UBK9) | 0.033 | 0.026 | 0.008 | -0.053 | -0.071 |
| ZNF281 (UniProt Q9Y2X9) |  |  |  | -0.02 |  |
| VPS72 (UniProt Q15906) |  |  | 0.027 | -0.015 | -0.035 |
| ZNF451 (UniProt Q9Y4E5) | -0.038 | 0.03 | -0.014 | 0.018 | 0.009 |
